Only some compounds are listed: those with a hit (about 2.3% of all), similar ones and a draw of the others.
CHT allo act = allosterically activates the human high affinity choline transporter | B-score at 10 µM | Q9GZV3 | hit rate 0.49% among 310,000 | CHT-expressing cells, membrane potential dye, choline EC20; active compounds read high; LV-AA mutant CHT in HEK293 cells | AID 488977;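 active = initial fluorescence not abnormally high and integrated response B-score, plate-corrected, over 3 SD above library mean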
TMEM16A act = activators or potentiators of mouse TMEM16A chloride channel. HEK293 TMEM16A/YFP-H148Q/I152L, iodide quench fluorescence; active compounds read low. B-score at 10 µM. hit rate 0.3% among 340,000;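 active = fluorescence-ratio B-score plate-corrected deviation score at least 3 library SD below zero, with starting fluorescence score within 5 deviations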;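 also: channel opened by trigger with iodide after compound preincubation; score built on the fluorescence ratio of max minus min over baseline; more negative score means more quench and so TMEM16A activation or potentiation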
Target sequence (Q8BHY3 whole entry, looked up): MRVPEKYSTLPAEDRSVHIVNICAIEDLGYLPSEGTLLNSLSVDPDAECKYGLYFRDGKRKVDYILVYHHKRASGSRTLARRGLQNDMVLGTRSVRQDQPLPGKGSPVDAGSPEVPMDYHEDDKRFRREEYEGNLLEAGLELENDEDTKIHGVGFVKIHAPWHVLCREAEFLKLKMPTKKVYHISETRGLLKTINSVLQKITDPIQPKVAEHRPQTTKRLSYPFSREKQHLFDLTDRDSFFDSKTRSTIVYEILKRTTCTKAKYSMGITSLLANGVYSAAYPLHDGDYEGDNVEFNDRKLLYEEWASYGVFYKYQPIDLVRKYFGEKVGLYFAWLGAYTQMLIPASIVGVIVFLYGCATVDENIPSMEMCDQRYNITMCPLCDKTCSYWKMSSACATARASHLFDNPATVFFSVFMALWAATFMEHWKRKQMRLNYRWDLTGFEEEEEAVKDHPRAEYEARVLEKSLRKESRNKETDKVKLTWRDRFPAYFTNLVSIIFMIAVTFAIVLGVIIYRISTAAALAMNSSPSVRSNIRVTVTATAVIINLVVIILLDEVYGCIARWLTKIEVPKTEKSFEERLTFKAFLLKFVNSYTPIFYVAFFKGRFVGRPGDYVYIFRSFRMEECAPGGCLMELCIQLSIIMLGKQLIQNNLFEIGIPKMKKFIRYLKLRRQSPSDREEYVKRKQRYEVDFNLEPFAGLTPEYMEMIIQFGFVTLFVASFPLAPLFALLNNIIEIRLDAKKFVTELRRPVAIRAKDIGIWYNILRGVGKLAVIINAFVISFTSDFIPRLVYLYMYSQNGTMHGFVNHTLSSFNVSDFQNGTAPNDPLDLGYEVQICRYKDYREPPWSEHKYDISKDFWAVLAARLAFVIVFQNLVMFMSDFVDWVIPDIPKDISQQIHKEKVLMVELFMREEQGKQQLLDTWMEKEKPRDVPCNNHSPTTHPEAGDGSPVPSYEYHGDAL
CHT inh = human CHT choline transport inhibition; Q9GZV3; CHT-expressing cells, membrane potential dye, choline response; active compounds read low; B-score at 10 µM; hit rate 0.86% among 310,000; AID 488975;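 active = B-score over 3 SD under the library average, and starting fluorescence ratio not unusually high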;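 also: choline stimulus applied at its EC90 after an EC20 pre-addition; B-score computed on integrated fluorescence ratio after choline addition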
TMEM16A inh = blocks the mouse calcium-activated chloride channel TMEM16A. Q8BHY3. HEK293 TMEM16A/YFP iodide influx fluorescence, ionomycin. normalized B-score (activity score, 25-100; higher = stronger inhibition) at 10 µM. hit rate 1.2% among 310,000. AID 588511;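 active = ratio plate-corrected score three or more library SD toward inhibition, starting fluorescence score within five deviations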;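 also: score derived from kinetic fluorescence span divided by baseline fluorescence per well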
CHT inh conf = human CHT inhibition, confirmatory screen; shares compounds with CHT inh; CHT-expressing cells, choline membrane potential dye; LV-to-AA substituted CHT, HEK293 cells; CHT activity remaining % of control (active compounds read low), % at 10 µM; hit rate 70% among 2,400; AID 493221;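 active = choline transporter activity left, mean of duplicates at 10 µM, below buffer-only control mean minus 3 SD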;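 also: depolarization triggered by choline at its EC90 following an EC20 pre-addition; 0% = hemicholinium-3 full block and 100% = buffer-only control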
HEK293 MPD ctr = counter-screen for CHT inhibitors: effect in parental HEK293 cells; shares compounds with CHT inh; membrane potential dye, choline response; active = decrease or increase beyond buffer ±3SD; membrane potential ratio readout (active if shifted either direction beyond buffer ±3SD; no single direction) at 10 µM; hit rate 4% among 2,400;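 also: parental cells lack the transporter so any hit is non-specific; ratio is peak minus trough fluorescence over baseline after EC90 choline challenge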
Active calls of the source: *; i = inactive; / = no result shown.

SMILES	CHT allo act	TMEM16A act	CHT inh	TMEM16A inh	CHT inh conf	HEK293 MPD ctr
CN(C)CCNCCCOc1ccccc1-c1ccccc1	i	/	i	i	/	/
O=P(c1ccccc1)(c1ccccc1)C(O)c1ccccn1 (centres undefined)	i	i	i	i	/	/
COC(=O)c1cn(Cc2cc(OC)ccc2OC)cc(F)c1=O	i	i	i	i	/	/
Cc1cc(N2CCC(C)CC2)nc(-c2ccccc2O)n1	i	i	i	i	/	/
c1cc2c3c(cccc3c1)C(N1CCCCC1)=N2	i	i	-6.03*	i	65.3%*	4.64*
COc1ccc(/C=N/NC(=O)c2ccncc2)cc1Cn1nc([N+](=O)[O-])c(Br)c1C	i	i	i	i	/	/
Cc1nccn1C[C@@H]1CCc2c(c3ccccc3n2C)C1=O	i	i	-5.75*	i	11.6%*	i
CCC(C(=O)NC(C)CCc1ccccc1)n1nc(C)n2c(cc3occc32)c1=O (centres undefined)	i	i	-11.3*	i	i	-8.54*
CCOC(=O)c1ccccc1NC(=O)c1cccs1	i	i	i	i	/	/
COc1ccc(C2=CSC3=NCCN23)cc1Cl	i	i	i	i	/	/
CC(C)CNS(=O)(=O)c1ccc(CCC(=O)N2CCN(Cc3ccc4c(c3)OCO4)CC2)cc1	i	i	-5.55*	100*	61.8%*	i
N#Cc1ccsc1NC(=O)c1cccc([N+](=O)[O-])c1	i	i	i	i	/	/
CC(C)c1ccc(-c2nn(-c3ccccc3)cc2C(=O)NCC2CCCO2)cc1 (centres undefined)	i	i	i	i	/	/
O=C(COC(=O)C1(c2ccccc2F)CCCC1)N1CCNC1=O	/	i	/	/	/	/
CCCCn1c(NC(=O)CC)c(C#N)c2nc3ccccc3nc21	i	i	i	i	/	/
N#Cc1nc(COc2ccc(Cl)cc2Cl)oc1N1CCN(c2ccccc2)CC1	i	i	i	i	/	/
CCOC(=O)C1(Cc2ccccc2C)CCCN(C(=O)c2cc(C3CC3)[nH]n2)C1 (centres undefined)	i	i	-6.27*	i	i	i
CC1CCCCC1NC(=O)Cn1nc(-c2ccccc2)ccc1=O (centres undefined)	i	i	-5.37*	i	64.2%*	i
O=[N+]([O-])c1cccc(S(=O)(=O)NCc2ccncc2)c1	i	i	i	i	/	/
O=C(Nc1cccc([N+](=O)[O-])c1)C(=O)N1CCCCC1	i	i	-4.99*	i	i	i
Cc1cccc(N=Cc2cc(Br)cc(Cl)c2O)c1	i	i	-7.83*	i	57.0%*	i
C=CCSc1nsc(NC(=O)Nc2ccc(F)cc2)n1	i	i	-7.79*	100*	i	i
Cc1cc(NC(=S)NC(=O)c2ccco2)c2ccccc2n1	i	i	i	i	/	/
COc1ccc(C(=O)N2CCCC(c3nc(-c4cccs4)no3)C2)cc1OC (centres undefined)	i	/	i	i	/	/
O=C(NCCCn1ccnc1)c1cc(-c2ccc(Cl)cc2)nc2ccccc12	i	i	i	i	/	/
SMILES	CHT allo act	TMEM16A act	CHT inh	TMEM16A inh	CHT inh conf	HEK293 MPD ctr
O=C(Nc1ccc(Cl)cn1)C1CCCN(c2ncnc3c2nc2n3CCCCC2)C1 (centres undefined)	i	i	-6*	i	31.8%*	i
COc1ccccc1NC(=S)NCCN1CCOCC1	i	i	-8.35*	i	i	i
O=C(O)/C(=C\c1ccccc1OC(F)F)Sc1nnc(-c2ccc(F)cc2)o1	i	i	-5.65*	i	30.6%*	i
O=C(CCCCCCN1C(=O)c2ccccc2C1=O)N1CCC(c2ccccc2)C1 (centres undefined)	i	i	-6.08*	i	i	i
Cc1ccc(-c2nc(CN(C)Cc3ccc4nccnc4c3)c(C)o2)s1	i	i	-5.16*	i	i	i
COc1ccc(C(=O)N2CCCCCCC2)cc1OC1CCN(C(C)C)CC1	i	i	i	i	/	/
c1ccc(N2CCN(c3nc(NCc4ccco4)c4ccccc4n3)CC2)cc1	i	i	i	i	/	/
Oc1cccc(-n2nnnc2SCc2ccccc2F)c1	i	i	-6.28*	i	56.8%*	i
CCCCCCNC(=O)c1cccc(-c2ccc(C)c3ccccc23)n1	i	i	-12.4*	i	i	i
CC(C)c1ccc(OCC(=O)N(Cc2ccccc2)c2ccccn2)cc1	i	i	i	i	/	/
Cc1ccc(CS(=O)Cc2ccc(C(=O)NC3CCC(C)CC3)o2)cc1 (centres undefined)	i	i	-9.79*	i	3.4%*	i
O=C(CCNC(=O)c1ccccc1Cl)NCC(c1ccc(F)cc1)N1CCOCC1 (centres undefined)	i	i	i	i	/	/
Cn1nc(C(=O)NCCCN2CCCCC2)c2c1-c1ccccc1SC2	i	i	-5.47*	i	36.8%*	i
Cc1ccc2nc(NC(=O)CN3C(=O)C4CC=CCC4C3=O)sc2c1 (centres undefined)	i	i	-5.2*	i	i	i
O=C(O)c1cccc(CSc2ncn[nH]2)c1	i	i	-6.15*	i	i	i
CN1CCc2c(sc3nc(SCC(=O)N4CCCCC4)n(-c4ccccc4)c(=O)c23)C1	i	i	i	i	/	/
CC(C)(C)[C@H]1COC(=O)[C@H](Cc2ccc(F)cc2)CC/C=C/C[C@@H](CC(=O)N[C@H](CO)Cc2ccccc2)C(=O)N1	/	i	/	/	/	/
Cc1ccccc1NC(=O)c1ccc(C)c(S(=O)(=O)NCc2cccnc2)c1	i	i	-7.2*	i	27.0%*	i
O=C(NCCCN1CCOCC1)c1ccc2c(=O)n(-c3ccc(F)c(Cl)c3)c(=S)[nH]c2c1	i	i	-10.5*	i	21.2%*	i
O=C(N/N=C/c1ccc(O)c([N+](=O)[O-])c1)C1CC1(c1ccccc1)c1ccccc1 (centres undefined)	i	i	-9.34*	i	i	i
COC(=O)[C@@H](NC(=O)O[C@@H]1C(=O)c2ccc(OC)cc2O[C@H]1c1cccc(C(F)(F)F)c1)C(C)C	i	/	i	i	/	/

High-throughput results from PubChem BioAssay.
